mHTT-CaM PPI inh – mHTT-calmodulin interaction abrogation; inhibition, % at 15 µM; actives 3.6% (n = 190,000); AID 1671202; AlphaScreen His-mHTT/GST-CaM binding, luminescence;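 note: 0% = both proteins with DMSO and 100% = one protein alone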
Pf apPOL inh – Pf-apPOL DNA polymerase inhibition; AID 1794808; inhibition, % at 10 µM; Recombinant Pf-apPOL, molecular beacon fluorescence, 1.5 h; actives 0.25% (n = 210,000)
* hit, by the source's call; · = not tested or not shown. Many of the other results were omitted from the sample, so hits are more common in it than they were. Cut-off read from the data, not from the text of the source: active = inhibition above about 50%; inactive = the rest.

SMILES	mHTT-CaM PPI inh	Pf apPOL inh
Cc1ccc(C2=NN(C(=O)CCC(=O)O)C(c3ccc(Br)cc3)C2)cc1 (stereo unspecified)	11	72*
O=C(CCC1CCCN(C(=O)Nc2ccccc2)C1)NCCN1CCOCC1 (stereo unspecified)	-8	-5
O=C(NC1CC1)C1CCN(c2nc3ccsc3c(=O)n2Cc2ccc(F)cc2)CC1	10	-1
Cc1ccc(C(=O)N2Cc3ccccc3CC2C(=O)O)cc1 (stereo unspecified)	53*	-1
Brc1ccc(C2Oc3ccccc3C3CC(c4cccs4)=NN32)o1 (stereo unspecified)	100*	-57
COc1ccccc1C(=O)Nc1ccc([N+](=O)[O-])cc1C	-6	-25
Clc1ccc(Cc2nc(-c3cccc(-c4ccn[nH]4)c3)no2)cc1	91*	2
NNc1ncc([N+](=O)[O-])c2nc[nH]c12	100*	·
CC1C(=O)N2CCCc3cc(NC(=O)C(=O)NCc4ccc5c(c4)OCO5)cc1c32 (stereo unspecified)	25	4
O=C(Oc1ccc2c(c1)OC(=Cc1cccnc1)C2=O)c1ccncc1	24	6
COc1ccccc1CNCc1cccc(F)c1	-4	-2
O=C(Cc1cccnc1)N1CCCC(c2nncn2-c2ccccc2)C1 (stereo unspecified)	-3	-1
O=C1CC2CS(=O)(=O)CC2N1c1cccc(C(F)(F)F)c1 (stereo unspecified)	-6	-2
O=c1[nH]c2ccccc2nc1C=C(O)c1cccs1	-4	0
Clc1cc(-c2ccccn2)nc(-c2ccccn2)c1	76*	·
O=C(Nc1ccc(-c2ccc(=O)[nH]n2)cc1)c1ccc(-n2cccn2)nn1	-14	2
CCCOc1ccc(/C=C2\C(=O)ON=C2C)cc1OC	78*	-6
O=C(Nc1cc(-c2ccsc2)no1)c1cc(F)cc(F)c1	-11	0
CC[C@@H]1CC=C[C@H]2[C@H]1C(=O)N(Cc1ccccc1)[C@H]2c1ccc(C(F)(F)F)cc1	71*	-4
O=C1c2ccccc2-c2onc3c(Cl)cc(O)c1c23	53*	-1
CC1CCN(CC(=O)N2N=C(c3ccc(F)cc3)CC2c2cccn2C)CC1 (stereo unspecified)	52*	-1
CCOc1ccc2nc(C)cc(Nc3cc(Cl)ccc3OC)c2c1	27	-4
Cc1ccccc1-n1nc2c(c1NC(=O)COc1ccc(Cl)cc1Cl)CS(=O)(=O)C2	6	-4
COc1ccccc1CNC(=O)C(=O)Nc1cccc(C)c1C	-1	8
CCOC(Cn1c(SCC(=O)Nc2ccc(CC)cc2)nc2ccccc2c1=O)OCC	-5	-1
SMILES	mHTT-CaM PPI inh	Pf apPOL inh
Cc1ccc(C(=O)Nc2ccc3c(c2)OCO3)cc1	47	0
Cc1ccccc1-c1nc(C2CCN(S(=O)(=O)c3cccc(Cl)c3C)CC2)no1	-10	-3
O=C(c1ccc(C#CC2(O)CCCCC2)cc1)N1CCN(c2ccc([N+](=O)[O-])cc2)CC1	56*	-1
CCCNC(=O)c1cnc(-c2ccc(F)cc2)nc1N1CCOCC1	-1	1
COc1ccc(C(=O)N2CCc3c(c(C(=O)NCc4ccccc4)nn3C)C2)cc1OC	75*	-10
COc1ccccc1C1CC(c2ccc(F)cc2)=NN1C(=O)CN1CCCCC1 (stereo unspecified)	100*	0
Cc1ccc(C)c(C2=NN(C(=O)CN3CCOCC3)C(c3ccc(Cl)cc3)C2)c1 (stereo unspecified)	49	-4
COc1ccc2nc(SC(=O)c3ccccc3)nc(C)c2c1	100*	-5
Cc1ccc(CC(=O)N2CCc3c(c(COCc4ccccc4F)nn3C)C2)cc1	7	-8
COc1ccccc1NC(=O)CN1CCC2(CC1)N=C(c1cccc(C)c1)C(=O)N2	50*	4
CC(C)(C)S(=O)(=O)c1sc(C=O)cc1C=O	25	-6
Cc1cccc(CNC(=O)c2nn(C)c3c2CN(C(=O)c2ccco2)CC3)c1	72*	2
COc1ccc(CCNc2ncnc3ccc(Br)cc23)cc1OC	1	-5
O=C1S/C(=C\c2ccccc2Cl)C(=O)N1c1ccc(O)cc1	74*	-5
COc1cc(CN2CCc3c([nH]c4ccccc34)C2)c([N+](=O)[O-])cc1OC	66*	-3
C=CCNC(=O)C(=O)Nc1cc(OC)ccc1OC	-4	-7
O=C1CC(n2nnc3ccccc32)C2COC1O2 (stereo unspecified)	-7	·
O=C(Nc1cc2cc([N+](=O)[O-])ccc2oc1=O)c1ccc(F)cc1	2	-3
CNC(=O)N1CCOc2cc(C)ccc21	2	-1
O=C1Nc2ccccc2Oc2cc([N+](=O)[O-])cc(Oc3ccc(Br)cc3)c21	42	-7
CCOc1cc(C=O)c(Br)cc1OCc1ccccc1	-5	6
CCc1ccc2nc(N3CCC(C(=O)NCCN(CC)CC)CC3)sc2c1	0	3
CCC(C)(C(=O)NC1CCCCC1)N(C)C(=O)Cc1c[nH]c2ccccc12 (stereo unspecified)	7	-2
CCOc1cc(C(=O)Nc2ccc(OC)c(OC)c2)cc(OCC)c1OCC	8	1
COc1cccc(CN2CCc3nc(Nc4cc(OC)ccc4OC)ncc3C2)c1	15	-5
SMILES	mHTT-CaM PPI inh	Pf apPOL inh
CCCCC[C@@H](C)N1C[C@H](COCc2ccccc2)Oc2cc(N3CC[C@H](O)C3)ccc2S1(=O)=O	78*	-10
CCOC(=O)Cn1nnc(-c2cc(Cl)cc(Cl)c2)n1	·	-4
COc1cc(OC)cc(C(=O)N2CCc3cn(C)c4cccc(c34)C2)c1	55*	-1
COc1ccccc1C(=O)Nc1ccc2nc(N3CCN(C)CC3)cc(C)c2c1	0	-7
CN1CCN(C/C=C/c2ccccc2[N+](=O)[O-])CC1	3	-4
COC(=O)C1CN(CCc2ccccc2)CCS(=O)(=O)N1Cc1ccccc1 (stereo unspecified)	12	-3
Cc1c(Cl)cccc1S(=O)(=O)N1CCCC(C)(C(=O)NCc2ccc(F)cc2)C1 (stereo unspecified)	86*	0
CCOc1cc(O)c(-c2n[nH]c(C)c2-c2ccc(F)cc2)cc1CC	47	-4
COc1ccc(CCC(=O)NCc2cccnc2OC)cc1	-4	-5
COc1ccc(CN2CCc3nc(N4CCN(c5ccccn5)CC4)ncc3C2)c(OC)c1	37	0
O=C(CCC1CCCN(C(=O)Nc2ccccc2)C1)N1CCN(c2ccccc2)CC1 (stereo unspecified)	15	-3
O=C(c1cccc(F)c1)N1CCCC2(CC(c3ccccc3)=CO2)C1 (stereo unspecified)	100*	-4
COc1ccccc1CN1COc2ccc3c(c2C1)OC(=Cc1ccc(OC)c(OC)c1OC)C3=O	3	-4
COc1cc(OC)c(NC(=O)C2CCN(c3cc(=O)n(C)c(=O)n3C)CC2)cc1Cl	59*	-2

Bioassay records: PubChem BioAssay, University of Kansas High Throughput Screening Laboratory
